The values below come from PubChem BioAssay (NCI).

Holding throughout (assay): NCI-60 one-dose screen, 48 h (100 = growth as untreated, 0 = no growth, -100 = all killed)
What all share (conditions): 10 µM unless noted

The subject of test [1] is SR leukemia.
In test [2] the test system is RPMI-8226 leukemia.
Test [3] concerns OVCAR-8 ovarian.
In test [4] the test system is OVCAR-5 ovarian.
For test [5], the system named is OVCAR-4 ovarian.
Test [6] deals with SK-OV-3 ovarian.
For test [7], the system named is IGROV1 ovarian.
For test [8], the system named is OVCAR-3 ovarian.
Test [9] concerns HS 578T breast.
Test [10] relates to NCI/ADR-RES ovarian.
In test [11] the test system is T-47D breast.
In test [12] the test system is BT-549 breast.
Test [13] concerns MDA-MB-435 melanoma.
In test [14] the test system is SW-620 colon.
Test [15] has as its system MCF7 breast.
Test [16] deals with HCT-116 colon.
Test [17] has as its system HCC-2998 colon.
Test [18] has as its system KM12 colon.

The structures appear in SMILES notation. “And” between values parts separate entries of the source, which are not always exact repeats. Identical values can stand only once. Compounds without any hit were thinned out: in the full panel of roughly 83,000, 20% have a hit.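 Compound tested at a single concentration for 48 hours in 96-well plates; a percent growth value below 10 was scored as active.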 The source made the active and inactive calls.

Consider `O=C(/C=C\c1ccnc2ccccc12)c1ccc([N+](=O)[O-])cc1`, for which the growth in test [1] is 6.51% (active); in test [2], 31.1% (inactive) and -26.4% (active); in test [3], 99.1% (inactive) and 73.5% (inactive); in test [4] it was 89.4% (inactive) and 96.3% (inactive); in test [5], 85.3% (inactive) and 63.1% (inactive); in [6], 95% (inactive) and 89.6% (inactive). Further, the growth was 108% (inactive) and 92.9% (inactive) in test [7]; 100% (inactive) and 87.8% (inactive) in test [8]; 107% (inactive) and 88.6% (inactive) in [9]; 81.6% (inactive) and 67.4% (inactive) in [10]; 70.3% (inactive) and 59.3% (inactive) in test [11]; 80.4% (inactive) and 77.9% (inactive) in test [12]. Moreover, the growth is 93.2% (inactive) and 46.5% (inactive) in [13]; 80.6% (inactive) and 6.55% (active) in [14]; 75.8% (inactive) and 25.4% (inactive) in [15]; 0.905% (active) and -94% (active) in test [16]; 82.7% (inactive) in test [17]; 83.3% (inactive) and 33.1% (inactive) in test [18].

For the compound `COc1ccccc1C(C)=O`, the growth in [1] is 95.8% (inactive) and 86% (inactive); in test [2], 90.6% (inactive) and 100% (inactive); in test [3], 105% (inactive) and 96.7% (inactive); in test [4] it was 117% (inactive) and 106% (inactive); in test [5], 111% (inactive) and 105% (inactive); in test [6], 103% (inactive) and 102% (inactive). Moreover, the growth in [7] is 119% (inactive) and 109% (inactive); in [8], 106% (inactive) and 110% (inactive); in test [9], 88.2% (inactive); in [10], 106% (inactive) and 113% (inactive); in test [11], 106% (inactive) and 96.2% (inactive); in test [12], 109% (inactive) and 100% (inactive). For the same compound, the growth in test [13] was 104% (inactive) and 112% (inactive); in test [14], 95.4% (inactive) and 105% (inactive); in [15], 103% (inactive) and 96.6% (inactive); in [16] it was 107% (inactive) and 102% (inactive); in test [17], 111% (inactive) and 107% (inactive); in test [18], 102% (inactive) and 111% (inactive).

For `O=C(O)CSCc1nc2ccccc2[nH]1`, the growth was 96.5% (inactive) in test [1]; 94% (inactive) in test [2]; 113% (inactive) in [3]; 110% (inactive) in test [4]; 107% (inactive) in test [5]; 113% (inactive) in [6]. Moreover, the growth is 109% (inactive) in test [7]; 106% (inactive) in [8]; 102% (inactive) in test [9]; 101% (inactive) in test [10]; 104% (inactive) in test [11]; 108% (inactive) in test [12]. Further, the growth in test [13] was 115% (inactive); in test [14], 103% (inactive); in [15], 96.4% (inactive); in test [16] it was 107% (inactive); in test [17] it was 103% (inactive); in test [18], 111% (inactive).

As for `CC1=C(/C=C/C(C)=C/C=C/C(C)=C/C(=O)O)C(C)(C)CCC1`, the growth in test [1] is 68.5% (inactive) and 87.1% (inactive) and 68.1% (inactive); in test [2], 31.4% (inactive) and 4.62% (active) and 31.1% (inactive); in test [3], 87% (inactive) and 89.2% (inactive); in test [4], 120% (inactive) and 110% (inactive); in [5], 86.9% (inactive) and 92% (inactive) and 85% (inactive); in [6], 72% (inactive) and 90.2% (inactive) and 101% (inactive). Moreover, the growth in test [7] was 99.5% (inactive) and 96% (inactive) and 75.9% (inactive); in [8] it was 88.2% (inactive) and 95% (inactive) and 107% (inactive); in test [9], 77.1% (inactive) and 97.4% (inactive) and 75.8% (inactive); in [10] it was 90.9% (inactive) and 95% (inactive); in test [11], 63.4% (inactive) and 86.2% (inactive) and 77.1% (inactive); in test [12], 100% (inactive) and 84.9% (inactive) and 99.2% (inactive). Further, the growth is 92.3% (inactive) and 90.7% (inactive) and 107% (inactive) in [13]; 111% (inactive) and 106% (inactive) and 116% (inactive) in test [14]; 68.6% (inactive) and 67.4% (inactive) and 73.2% (inactive) in test [15]; 83% (inactive) and 98.7% (inactive) and 89.6% (inactive) in [16]; 108% (inactive) and 111% (inactive) and 105% (inactive) in test [17]; 94.7% (inactive) and 105% (inactive) and 102% (inactive) in test [18].

For the compound `CCN(CC)CCCC(CNc1ccnc2cc(Cl)ccc12)c1ccc(Cl)cc1` (stereo not given), the growth in test [1] is -42.9% (active) and -57.7% (active); in test [2], -7.53% (active) and -24.9% (active); in test [3], 7.69% (active) and 8.6% (active); in [4] it was 17.5% (inactive) and 62.9% (inactive); in test [5], -34.9% (active) and 14.3% (inactive); in [6], 28% (inactive) and 99.4% (inactive). Also, the growth in test [7] is -9.56% (active) and 20.2% (inactive); in [8] it was 43% (inactive) and 19.9% (inactive); in test [9], 21.6% (inactive); in test [10], 19.5% (inactive) and 15.9% (inactive); in test [11], -41.1% (active) and 114% (inactive); in test [12] it was 10.4% (inactive) and -11.4% (active). Besides, the growth in test [13] was -93.3% (active) and -61.5% (active); in [14], 6.45% (active) and -100% (active); in [15], -31.8% (active) and 70.3% (inactive); in test [16] it was -15.1% (active) and -20.3% (active); in [17], -76.8% (active) and -93.6% (active); in test [18], 1.49% (active) and 33.3% (inactive).
